From PubChem
Rows were chosen to be rich in hits. Some 2.2% of all compounds tested hit in one or more screens of this group.
LGR2 antag: blocks bursicon-induced cAMP signaling via Drosophila LGR2; 380,000 tested, 0.35% active; HEK293 LGR2, CRE-luciferase, bursicon-stimulated, 4 h; inhibition, % at 9.99 µM;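 active = drop in luminescence signal, shown as inhibition above about 50% in the replicate tests, limit read from the data, passing the limit was not always enough; inconclusive = probably only some replicates passing the limit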;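 also: agonist challenge used bursicon conditioned medium at about half maximal strength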
PAX8 inh HTS: lowers PAX8-driven luciferase in RMG-I cells | RMG-I TPO-luciferase reporter, SteadyGlo, 24 h | inhibition, % at 12.6 µM | 360,000 tested, 1.2% active | AID 652154;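 active = mean replicate inhibition at least 60% with every replicate also reaching 60%; inconclusive = only one of the two criteria is met; inactive = mean below 60% and not all replicates reaching 60%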;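 also: luciferase light reporting Pax8 driven TPO promoter activity; plate controls were median of neutral control wells for no effect and mitoxantrone controls for full effect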
EBV LMP1 NFkB: reduces LMP1-driven NF-kappaB luciferase signal; LMP1-induced NF-kappaB luciferase reporter cells, luminescence; inhibition, % at 12.5 µM; 350,000 tested, 0.69% active; in the data active = inhibition above about 41%; inconclusive = no clear call, values can overlap the other calls;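 also: 0% = neutral control wells and 100% = reference inhibitor control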
Shn3 3UTR inh: Schnurri-3 reporter inhibition in Clone20 osteoblasts. Clone20 osteoblast Shn3 3'UTR firefly luciferase, 24 h. 360,000 tested, 0.52% active. inhibition, % at 12.5 µM. AID 588674;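 active = mean inhibition of at least 75% with every replicate also reaching 75%; inconclusive = mean inhibition at least 75% but some replicate below; inactive = mean inhibition below 75%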;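 also: 0% = median of neutral control wells and 100% = pilot-screen positive control compound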
EWS-Fli inh: blocks EWS/Fli oncoprotein-driven transcription. A673 NR0B1-luciferase reporter, viability-normalised. inhibition, % at 12.6 µM. AID 651661. 350,000 tested, 0.67% active;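 active = mean inhibition of at least 50% after viability correction, with every replicate also passing that limit; inconclusive = mean reaches 50% but only one of two replicates passes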;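 also: firefly luciferase signal divided by Alamar Blue viability fluorescence both relative to DMSO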
MITF TRPM1 inh: reduces MITF-dependent TRPM1 promoter luciferase signal | SK-MEL-5 TRPM1 promoter luciferase, 24 h | inhibition, % at 12.5 µM | 330,000 tested, 0.83% active | AID 488899;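 active = mean inhibition across replicates of 60% or more, whatever share of single replicates reaches that level; inconclusive = some that reach 60%, reason not given; inactive = mean inhibition across replicates below 60%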
The depositor's hits bear a star; ? = inconclusive; . = no result shown.

SMILES	LGR2 antag	PAX8 inh HTS	EBV LMP1 NFkB	Shn3 3UTR inh	EWS-Fli inh	MITF TRPM1 inh
CCOc1ccc(/C=C2\SC(=S)N(CCC(=O)O)C2=O)cc1	-37	-6	47*	4	73*	85*
COc1ccc2c3c(n(C)c2c1)[C@H](CO)N(CC1CC1)CC31CN(Cc2nccs2)C1	15	-5	.	.	-6	.
C[C@H](CO)N1C[C@H](C)[C@H](CN(C)C(=O)c2ccc3c(c2)OCO3)Oc2cc(C#Cc3ccccc3F)ccc2S1(=O)=O	1	56	.	.	19	.
CN1c2ccc(-c3cccc(F)c3)cc2[C@@H]2[C@@H](CCN2C(=O)c2ccccc2F)[C@H]1CO	-5	12	.	.	12	.
Cc1ccc(S(=O)(=O)N2C[C@H]3n4c(=O)ccc(=O)n4C[C@H](OC(=O)NCc4ccccc4)[C@@]3(O)C2)cc1	31	24	3	-20	-11	.
O=C1/C(=C/c2ccncc2)SC(=S)N1Cc1ccccc1	39	40	43*	-1	37	21
C#CCOCCOCCOCCNc1nc(N2CCOCC2)nc(N2CCN(C(=O)CCCCCCCCCCNC(=O)[C@@H](CCSC)n3cc(CCO)nn3)CC2)n1	12	5	-3	11	11	-16
O=C(/C=C/c1ccccc1)CCN1CCOCC1	-23	29	4	31	15	-3
C[C@@H]1CN([C@@H](C)CO)C(=O)c2cc(N(C)C)ccc2O[C@@H](C)CCCCO[C@H]1CN(C)S(=O)(=O)c1ccc(F)cc1	8	88*	.	.	0	.
O=C(NCC1CCCO1)C(=O)NCC(c1ccco1)N1CCN(c2ccccc2)CC1 (stereo unspecified)	-5	151*	-4	4	-8	-4
CCCNC(=O)N[C@@H]1CC[C@@H](CC(=O)N2CCN(C)CC2)O[C@@H]1CO	-21	0	.	.	-2	.
C=CCNc1nc(Nc2ccc(OC)c(OC)c2)c2sc(-c3ccccc3)cc2n1	31	.	.	19	56*	.
C[C@H](O)C#Cc1ccc2c(c1)O[C@@H](CN(C)CC1CCOCC1)[C@@H](C)CN([C@@H](C)CO)S2(=O)=O	9	-10	.	.	-11	.
C[C@H](CO)N1C[C@H](C)[C@H](CN(C)Cc2ccc(Cl)c(Cl)c2)OCCCC[C@H](C)Oc2ccc(NC(=O)Nc3ccccc3)cc2C1=O	10	100*	.	.	-4	.
C[C@H]1CN([C@@H](C)CO)S(=O)(=O)c2ccc(/C=C/c3ccccc3)cc2O[C@@H]1CN(C)C(=O)CN1CCOCC1	.	5	.	.	-3	.
CC(C)NC(=O)N(C)C[C@H]1OCCCC[C@@H](C)Oc2ccc(NC(=O)Nc3ccc(C(F)(F)F)cc3)cc2C(=O)N([C@@H](C)CO)C[C@H]1C	15	89*	.	.	-6	.
O=C(/C=C/c1ccncc1)c1ccc2c(c1)OCCO2	89*	-22	9	5	4	-2
Cc1c(OCC(=O)NC2CC(C)(C)NC(C)(C)C2)ccc2c1oc(=O)c1ccccc12	-2	-5	-14	12	-5	76*
CCCC#Cc1ccc2c(c1)O[C@@H](CN(C)S(=O)(=O)c1cccc(OC)c1)[C@@H](C)CN([C@@H](C)CO)S2(=O)=O	6	66*	.	.	17	.
O=C(Cc1ccccn1)N[C@@H]1CC[C@@H](CCn2cc(-c3ccccc3)nn2)O[C@H]1CO	5	99*	.	.	3	.
CCC(=O)N1[C@@H]2Cn3c(ccc(-c4ccncc4)c3=O)[C@H]1[C@@H](C(=O)NC1Cc3ccccc3C1)[C@@H]2CO	0	-6	.	.	0	.
O=C(O)CCC(=O)N1CCN(S(=O)(=O)c2ccc3ccccc3c2)CC1	6	-229	-6	-4	5	-5
C[n+]1c(-c2ccccc2)cc2c(=Cc3ccccc3)c3ccccc3n21	?	115*	30	85	53*	98*
CC(=O)NC(CCc1ccc(Cl)c(Cl)c1)c1cccc(O)c(=O)c1 (stereo unspecified)	.	91*	32	?	-3	.
C[C@H](CO)N1C[C@H](C)[C@@H](CN(C)C(=O)c2cnccn2)Oc2ncc(-c3cccc(C#N)c3)cc2C1=O	2	-20	.	.	-5	.
SMILES	LGR2 antag	PAX8 inh HTS	EBV LMP1 NFkB	Shn3 3UTR inh	EWS-Fli inh	MITF TRPM1 inh
C[C@H](CO)N1C[C@H](C)[C@H](CN(C)S(C)(=O)=O)Oc2c(NC(=O)Nc3ccc(C(F)(F)F)cc3)cccc2C1=O	8	1	.	.	-9	.
COc1ccc(S(=O)(=O)N(C)C[C@H]2Oc3ccc(NS(=O)(=O)c4ccc(C)cc4)cc3C(=O)N([C@@H](C)CO)C[C@H]2C)cc1	17	-10	.	.	-7	.
Cc1c(CN(C)C)c2c(n1C)C(=O)c1ccc(Br)cc1-2	.	.	0	9	.	4
Cc1cc(NC(=O)CCN2C(=O)/C(=C/c3ccccc3Cl)SC2=S)no1	5	7	0	-7	-5	10
C[C@@H]1CN([C@H](C)CO)C(=O)c2cc(NC(=O)Nc3ccccc3)ccc2O[C@@H](C)CCCCO[C@@H]1CN(C)Cc1ccc(C(F)(F)F)cc1	11	80*	.	.	10	.
CC(=O)c1c(C)[nH]c(C(=O)Nc2nc(C)cs2)c1C	.	58	71*	49	74*	31
O=C(Nc1ccc([N+](=O)[O-])cc1Cl)c1cc(Cl)ccc1O	-107	-215	80*	95*	9	74*
CSc1nc(-c2ccc(C)cc2)nc(C(Cl)Cl)n1	.	.	60*	7	.	77*
CCCNC(=O)[C@H]1[C@H](CO)[C@H]2Cn3c(ccc(-c4ccccc4F)c3=O)[C@@H]1N2CCC	-35	.	.	.	2	.
c1ccc(CNc2c(-c3cccc(SC4CCCCC4)c3)nc3ccccn23)cc1	-31	-42	-4	90*	-5	5
Cc1cccc(S(=O)(=O)N(C)C[C@@H]2OCc3ccccc3-c3c(n(C)c4ccccc34)C(=O)N([C@H](C)CO)C[C@@H]2C)c1	23	.	.	.	5	.
CCOC(=O)c1sc(NC(=O)c2cc3ccccc3o2)nc1C	-69	-1	2	-100	87*	41
O=C(C1CCCC1)N1CC2(C1)[C@H](c1ccccc1)[C@H](CO)N2C(=O)CC1CC1	-13	.	.	.	3	.
CN(C)CCCNC(=O)[C@H]1[C@H](CO)[C@H]2Cn3c(ccc(-c4cccc(F)c4)c3=O)[C@H]2N1C	8	-22	.	.	-7	.
COc1ccc(-c2cn[nH]c2-c2ccc(OCc3ccc(F)cc3)cc2O)cc1OC	-2	25	13	51	10	22
Cc1ccc(NC(=O)Cc2nnc(SCC(=O)NC3CCCC3)n2C)cc1C	0	2	45*	11	2	-1
Fc1ccc(-n2nnnc2-c2cnc(-c3cccs3)nc2C(F)(F)F)cc1	.	.	35	90*	.	27
CO[C@H]1CN(C)C(=O)c2cc(NC(=O)c3cccc(Oc4ccccc4)c3)ccc2OC[C@@H](C)NC[C@@H]1C	2	.	.	.	29	.
COCC(=O)N1C[C@@H](C)[C@H](OC)CN(C)C(=O)c2ccc(NC(=O)c3ccc(OC)cc3)cc2OC[C@H]1C	8	-5	.	.	-2	.
CN1CCN(C(=O)C[C@@H]2CC[C@H]3[C@@H](COC[C@@H](O)CN3S(=O)(=O)c3cccc(Cl)c3)O2)CC1	2	-16	.	.	-45	.
